Hits are enriched below; roughly 4.3% of the tested compounds scored in any of these assays.
SMARCA2 act – activators of SMARCA2 function. MG213 cells, MMTV-luciferase reporter, dexamethasone, overnight. activation, % at 9.1 µM. 1% of 370,000 active. AID 652017; in the data active = activation above about 7.8%
AF4-AF9 inh – MLL-AF4/AF9 protein interaction inhibition | inhibition, % at 10 µM | AlphaScreen, biotin-AF4 peptide binding to FLAG-AF9 | AID 651704 | 0.47% of 350,000 active | P42568;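 active = every replicate reaching a set inhibition limit, whatever the replicate mean, cut at about 25% in these data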
Wnt bcat act – activators of Wnt/beta-catenin signaling; 1.2% of 300,000 active; activation, % at 9.35 µM; Wnt/beta-catenin reporter cell assay, activator, plate reader; in the data active = activation above about 30%, passing the limit was not always enough
FGF22 binding – shifts melting point of recombinant human FGF22. Q9HCT0. recombinant FGF22 thermal shift, SYPRO orange fluorescence; percent of sucrose octasulfate shift, DMSO zero. activity (Tm shift, normalised), % at 9.99 µM. 1.5% of 340,000 active. AID 651658;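 active = mean Tm shift, scaled 0 neutral to 100 positive control, at about 1.3% or above, every replicate too, limit read from the data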
Target sequence (Q9HCT0 whole entry, looked up): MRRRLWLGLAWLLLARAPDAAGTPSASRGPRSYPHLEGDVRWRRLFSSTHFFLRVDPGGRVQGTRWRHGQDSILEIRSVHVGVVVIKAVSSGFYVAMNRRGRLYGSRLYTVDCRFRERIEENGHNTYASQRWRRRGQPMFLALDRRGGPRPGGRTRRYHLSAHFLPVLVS
esBAF inh – SWI/SNF esBAF complex inhibition; mouse ES cells, Bmi1-luciferase knock-in reporter, 24 h; 100% = twice the neutral-well signal; reporter increase, % at 12.5 µM; 2% of 350,000 active; in the data active = activation above about 40%;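 also: a rise in the Bmi1 reporter signal indicates esBAF inhibition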
MITF act – increases MITF-driven TRPM1 promoter luciferase signal; SK-MEL-5 TRPM1-promoter luciferase, 24 h; % of positive control, neutral wells = 0; 0.75% of 300,000 active; activation, % at 12.5 µM; AID 588334;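 active = mean activation of at least 80% with every replicate also reaching 80%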
Of the large screens only hits and unclear results are named; the others gave an inactive call.

N#CCc1ccc(NC(=O)Nc2cccc3ccccc23)cc1	esBAF inh 49 (no result: SMARCA2 act, AF4-AF9 inh, Wnt bcat act, FGF22 binding)
C[C@H]1CN([C@@H](C)CO)C(=O)c2cccc(NS(C)(=O)=O)c2O[C@H]1CN(C)Cc1ccncc1	none (no result: SMARCA2 act, Wnt bcat act, MITF act)
Cc1ccc(C(=O)OCc2c(C)noc2C)cc1NC(=O)c1ccco1	FGF22 binding 44 (no result: esBAF inh)
COc1ccccc1CNC(=O)C[C@@H]1C[C@@H]2c3cc(NC(=O)c4ccc5c(c4)OCO5)ccc3O[C@@H]2[C@H](CO)O1	none (no result: SMARCA2 act, Wnt bcat act, MITF act)
CS(=O)(=O)N1CCc2cc(C(=O)Nc3ccc(Cl)cc3)ccc21	esBAF inh 63 (no result: FGF22 binding, MITF act)
C[C@@H]1CN([C@@H](C)CO)C(=O)c2cc(NS(C)(=O)=O)ccc2O[C@H]1CN(C)Cc1ccc(Cl)c(Cl)c1	none (no result: SMARCA2 act, Wnt bcat act, MITF act)
Cc1cccc(NCc2nc3ccccc3n2Cc2ccccc2)c1	none (no result: AF4-AF9 inh, FGF22 binding, MITF act)
Nc1c(C(=O)NCCc2ccccc2)nnn1Cc1ccc(Br)cc1F	FGF22 binding 43.5 (no result: esBAF inh)
C/C(C=NNC(=O)c1cc(-c2ccc(Cl)cc2)n[nH]1)=C\c1ccccc1	none (no result: AF4-AF9 inh, Wnt bcat act, FGF22 binding, esBAF inh, MITF act)
OCCNc1c2ccccc2nc2c(F)c(F)c(F)c(F)c12	Wnt bcat act 251.3 (no result: AF4-AF9 inh, FGF22 binding, esBAF inh)
CNC[C@@H]1Oc2ccc(NC(=O)Cn3cnnn3)cc2C(=O)N([C@@H](C)CO)C[C@H]1C	none (no result: SMARCA2 act, Wnt bcat act, MITF act)
O=C(Cn1nc(-c2ccccc2)c2ccccc2c1=O)Nc1ccccn1	esBAF inh 48 (no result: AF4-AF9 inh, Wnt bcat act, FGF22 binding)
CN(C)CC(=O)N[C@@H]1CC[C@H](CCNS(=O)(=O)c2ccccc2)O[C@H]1CO	none (no result: SMARCA2 act, Wnt bcat act, MITF act)
O=C1CSC(=S)N1/N=C/c1cccnc1	Wnt bcat act 41 (no result: esBAF inh, MITF act)
COC(=O)Cc1[nH]nc2c1C(c1ccc(O)c(OC)c1)C(C#N)=C(N)O2 (stereo unspecified)	AF4-AF9 inh 30 (no result: FGF22 binding)
Cc1cccc(-c2ccc([C@@H]3[C@@H](CO)N4CCCCN(C(=O)NC(C)C)C[C@H]34)cc2)c1	none (no result: SMARCA2 act, Wnt bcat act, MITF act)
O=c1c2ccccc2oc2ccc(-c3ccc4cc[nH]c4c3)cc12	MITF act 103.6 (no result: SMARCA2 act, AF4-AF9 inh, Wnt bcat act, FGF22 binding)
CNC[C@@H]1Oc2ccc(NC(=O)Cn3cnnn3)cc2CC(=O)N([C@H](C)CO)C[C@@H]1C	none (no result: SMARCA2 act, Wnt bcat act, MITF act)
CO[C@H]1CN(C)C(=O)c2ccc(NS(C)(=O)=O)cc2OC[C@@H](C)N(C(=O)NC(C)C)C[C@H]1C	none (no result: SMARCA2 act, Wnt bcat act, MITF act)
Cc1ccnc(Nc2nc(-c3ccc(Cl)cc3)cs2)c1	esBAF inh 67
CCOC(=O)CNC(=O)C1Cc2ccccc2CN1S(=O)(=O)c1cccs1 (stereo unspecified)	FGF22 binding 43 (no result: esBAF inh)
Cn1c(SCc2ccccc2Cl)nc2ccccc21	MITF act 131.4 (no result: AF4-AF9 inh, Wnt bcat act, FGF22 binding, esBAF inh)
C[C@@H]1CN([C@@H](C)CO)C(=O)c2cc(NC(=O)Nc3ccc(F)cc3)ccc2O[C@H]1CN(C)C	none (no result: SMARCA2 act, Wnt bcat act, MITF act)
Cc1ccc(S(=O)(=O)Nc2ccc3c(c2)C(=O)N([C@@H](C)CO)C[C@@H](C)[C@@H](CN(C)C(=O)c2ccncc2)OCCCC[C@@H](C)O3)cc1	none (no result: SMARCA2 act, AF4-AF9 inh, Wnt bcat act, MITF act)
C[C@@H](NC(=O)C[C@H]1C=C[C@H](NC(=O)Cc2ccccn2)[C@@H](CO)O1)c1ccccc1	none (no result: SMARCA2 act, Wnt bcat act, MITF act)
COc1ccc(S(=O)(=O)N(C)C[C@H]2Oc3ccc(NC(=O)Nc4cccc5ccccc45)cc3C(=O)N([C@H](C)CO)C[C@H]2C)cc1	none (no result: SMARCA2 act, AF4-AF9 inh, Wnt bcat act, FGF22 binding, MITF act)
COc1ccc(C2=Nc3ccccc3NC(=O)C2N(C(=O)c2cnc(C)cn2)c2ccc(N3CCOCC3)cc2)cc1 (stereo unspecified)	esBAF inh 47.7 (no result: MITF act)
Nc1nnnn1/N=C/C=C/c1ccccc1	none (no result: AF4-AF9 inh, Wnt bcat act, FGF22 binding)
COc1ccc(NC(=O)NS(=O)(=O)c2ccc(C)cc2)cc1OC	Wnt bcat act 31.8
COc1ccc(CN(C)C[C@H]2Oc3ccc(NC(=O)Cc4ccccc4)cc3C(=O)N([C@@H](C)CO)C[C@@H]2C)cc1	none (no result: SMARCA2 act, Wnt bcat act, FGF22 binding, MITF act)
COC(=O)[C@]12C[C@H](CC(=O)NCC3CCCCC3)C(=O)N(Cc3ccc(Cl)cc3Cl)C1=C[C@H](C1CCCC1)O[C@@H]2C	none (no result: AF4-AF9 inh, Wnt bcat act, FGF22 binding, esBAF inh, MITF act)
O=C(N=Nc1c(O)[nH]c2ccc(Br)cc12)c1ccco1	Wnt bcat act 36, esBAF inh 60 (no result: MITF act)
CCCN1C[C@H](C)[C@H](OC)CN(C)C(=O)c2cc(NC(=O)COC)ccc2OC[C@H]1C	none (no result: SMARCA2 act, AF4-AF9 inh, Wnt bcat act, FGF22 binding, MITF act)
COCCNc1oc(-c2ccc(F)cc2)nc1C#N	none (no result: AF4-AF9 inh, FGF22 binding)
CCCCC(=O)/C=C/n1c(=S)oc2ccccc21	esBAF inh 65
C=CCNC(=O)c1ccc2c3n(nc2c1)-c1ccccc1CO3	none
CCOC(=O)N1CCN(c2ccc(C(F)(F)F)cn2)CC1	SMARCA2 act 7.9
CC(C)C(=O)Nc1cccc(-c2csc(-c3ccccc3)n2)c1	none
Cc1nc2ccc(-c3nc4cc(N)ccc4o3)cc2[nH]1	Wnt bcat act 33 (no result: AF4-AF9 inh, FGF22 binding)

Compound activity from PubChem BioAssay.
